# According to ChEMBL document CHEMBL1157539, “Thousands of chemical starting points for antimalarial lead identification” (Nature, 2010):
# Tested on: HepG2
# Test: GSK_TCMDC: Percent inhibition of human HepG2 cell line. Test compounds present at 10uM.
# Format: functional
row,SMILES,Inhibition
1,Cc1cc(=NN=Cc2ccccn2)c2cc(C(F)(F)F)ccc2[nH]1,0%
2,Cc1[nH]c(C)c(-c2ccc(-c3ccccc3Cl)nc2)c(=O)c1Br,0%
3,COc1ccc(CNCc2cccc(-c3cccc(-c4nc5cccc(C)c5[nH]4)c3)c2)cc1.O=C(O)C(F)(F)F,31%
4,O=C(Nc1ccc(-c2nc3ccccc3[nH]2)cc1)C1CCCN(C2CCC2)C1 (centres undefined),0%
5,COC(=O)CCCCCOc1cc(Cc2cnc(N)nc2N)cc(OC)c1OC,0%
6,Cc1[nH]c(C)c(-c2ccc(-c3ccc(C(F)F)cc3)nc2)c(=O)c1Cl,0%
7,Cc1noc(-c2ccc3c(c2)CCN(CCC2CCC(NC(=O)/C=C/c4cccc(Cl)c4)CC2)CC3)n1.Cl (centres undefined),37%
8,COc1ccc2nccc([C@@H](O)CN3CCC(NC(=O)c4ccc(-c5ccccc5)s4)CC3)c2c1,10%
9,c1ccc(OCCOc2ccc(Nc3ccnc4cc5ccccc5cc34)cc2)cc1,44%
10,O=C(NCCCCN1CCC(c2c[nH]c3ccc(-c4ccccc4)cc23)CC1)c1ccc(-c2ccccc2)cc1.O=C(O)C(=O)O,48%
11,Cc1cc(-c2nc3cc(C(=N)N)ccc3[nH]2)c(C)cc1-c1nc2cc(C(=N)N)ccc2[nH]1.Cl,0%
12,COc1ccc(CNCc2cccc(-c3ccc(-c4nc5cccc(C)c5[nH]4)cc3)c2)cc1.O=C(O)C(F)(F)F,23%
13,COc1ccc(CNC2CCN(C)CC2)cc1-c1ccc(S(=O)(=O)NCc2ccccc2)c(F)c1.O=C(O)C(F)(F)F,53%
14,N#Cc1ccc(-c2ccc(C(=O)NC3CCN(CCN4CCC(c5cn(CCOC6CCCCO6)c6ccccc56)CC4)CC3)cc2)cc1 (centres undefined),48%
